Screens deposited in PubChem by National Center for Advancing Translational Sciences (NCATS).
12-LOX inh – blocks human arachidonate 12S-lipoxygenase. P18054. purified 12hLO, xylenol orange hydroperoxide absorbance. Potency, µM (series often up to 108 µM), for inactives: at the top dose activity change, negative = inhibition, hits mostly inhibitors. hit rate 1.1% among 580,000; note: potency is the fitted concentration of half-maximal effect
Target sequence (P18054 whole entry, looked up): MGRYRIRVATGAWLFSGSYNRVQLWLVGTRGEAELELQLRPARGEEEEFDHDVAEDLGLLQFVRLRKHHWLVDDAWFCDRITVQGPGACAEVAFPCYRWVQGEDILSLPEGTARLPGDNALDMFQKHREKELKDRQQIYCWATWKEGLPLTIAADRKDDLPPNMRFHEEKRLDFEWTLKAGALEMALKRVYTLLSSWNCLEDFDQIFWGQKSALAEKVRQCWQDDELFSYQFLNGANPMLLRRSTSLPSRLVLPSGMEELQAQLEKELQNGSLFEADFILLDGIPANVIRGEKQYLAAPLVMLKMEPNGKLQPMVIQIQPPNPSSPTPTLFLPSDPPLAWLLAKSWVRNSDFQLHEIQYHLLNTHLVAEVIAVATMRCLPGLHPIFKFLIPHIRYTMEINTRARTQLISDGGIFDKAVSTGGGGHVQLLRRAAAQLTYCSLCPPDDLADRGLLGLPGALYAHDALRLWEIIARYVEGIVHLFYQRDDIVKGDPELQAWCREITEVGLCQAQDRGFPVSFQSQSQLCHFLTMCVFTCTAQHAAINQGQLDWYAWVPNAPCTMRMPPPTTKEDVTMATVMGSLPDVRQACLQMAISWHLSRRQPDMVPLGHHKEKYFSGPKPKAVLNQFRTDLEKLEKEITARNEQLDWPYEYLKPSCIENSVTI
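Purified human 12hLO at 150 nM in 25 mM Hepes, 0.01% Triton X-100, pH 7.0, preincubated 15 min at room temperature with compound. Reaction started with 40 uM arachidonic acid, 30 min at room temperature. Hydroperoxide measured by Fe-xylenol orange, 573/405 nm absorbance ratio.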
HT1080 IDH1KD tx – kills HT-1080 cells with IDH1 knockdown | HT-1080 IDH1 knockdown viability, ATP luminescence, 48 h | Potency, µM (titrated, usually from 46.1 µM), for inactives: top-dose activity, negative = toxicity, most hits filed as cytotoxic | hit rate 2% among 360,000 | AID 686971;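 note: potency is the fitted concentration of half-maximal effect; 0% = DMSO wells and -100% = cell-free medium wells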
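Viability of IDH1-knockdown HT-1080 fibrosarcoma cells was assessed by CellTiter-Glo after 48 h at 37 °C with titrated compound; concentration-effect curves were classified by fit quality and response size.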
TDP1 cell noCPT – qHTS for Inhibitors of human tyrosyl-DNA phosphodiesterase 1 (TDP1): qHTS in cells in absence of CPT. DT40 Tdp1-/- hTDP1 cells, no CPT, ATP luminescence, 48 h. Potency, µM (series often up to 46.2 µM), for the others: top-dose activity change, negative = growth inhibition, actives largely listed as inhibitors. hit rate 15% among 420,000; note: potency is the fitted concentration of half-maximal effect; nearly all actives have a fitted effect of over 55% in size
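Chicken DT40 Tdp1-/- cells complemented with human TDP1, screened without camptothecin (DMSO vehicle only), 400 cells/well. Compounds pin-transferred, cells incubated at 37 °C for at least 48 hr. Growth read as ATP-dependent luminescence (CellTiter-Glo, 30 min at RT).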
IL1B secr inh – blocks inflammasome-driven IL-1 beta release | AID 743279 | THP-1 LPS/ATP IL-1B secretion, AlphaLISA, 16 h; hits give low values | hit rate 4.7% among 360,000 | activity change, % at 57.5 µM; in the data active = activity change below about -50%; inconclusive = mostly about -30% to -49%
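THP-1 cells pretreated 1 hr with compounds (up to 57.5 uM final), then stimulated with LPS (250 ng/mL final) plus ATP (1.25 mM final); secreted IL-1B measured by AlphaLISA after 16 hr, decreased signal indicating inhibition.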
HT1080NT lethal – kills 2HG-producing HT-1080-NT fibrosarcoma cells; hit rate 1.6% among 360,000; Potency, µM (top dose mostly 46.1 µM), inactives show at the highest dose activity, negative = less viability, usual class: cytotoxic; HT-1080-NT fibrosarcoma viability, CellTiter-Glo ATP luminescence, 48 h;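 note: NT is the 2HG producing partner of a matched IDH1 knockdown line; potency is the fitted concentration of half-maximal effect; 0% = DMSO-treated cells and -100% = media-only wells without cells; nearly all actives have a fitted effect of over 55% in size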
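Viability by CellTiter-Glo luminescence after 48 h compound exposure at 37C of HT-1080-NT cells (750/well, RPMI, 5% FBS). % activity scaled between DMSO wells and medium-only wells, then curve-fitted and categorized by curve class.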
DT40 TDP1 CPT – DT40-hTDP1 cell growth loss with CPT. Potency, µM (top dose mostly 46.2 µM), for the others: at the top dose activity change, negative = growth inhibition, usual class: inhibitors. hit rate 12% among 420,000. chicken DT40 Tdp1-/-;hTDP1 cells + 20 nM CPT, ATP luminescence, 48 h; note: potency is the fitted concentration of half-maximal effect; nearly all actives have a fitted effect of over 55% in size
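Cell growth measured by CellTiter-Glo luminescence after a minimum 48 h, 37 C compound exposure with 20 nM CPT in Tdp1-knockout DT40 cells stably expressing hTDP1, seeded 400/well; qHTS titration format.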
Active calls of the source: *; [ ] = dose if it differs, or a comment. Only a selection was taken, and hits are over-represented in it overall. Unless noted, calls come from the whole dose curve; as a rule, active = well fitted curve in the direction sought with a large enough effect; inconclusive = small, poorly fitted or top-dose-only effect, or another doubt; inactive = no such curve, though single readings can be large; an effect the other way counts as inactive or inconclusive. Unless noted, % is set by controls: 0 for no effect and ±100 for the full control effect.

For CN1CCc2c(sc3c2C(=O)NC(c2ccc(OC(=O)c4ccc(C(C)(C)C)cc4)cc2)N3)C1 (stereo not given) the results were 12-LOX inh 0%, TDP1 cell noCPT inconclusive and DT40 TDP1 CPT inconclusive.
For CCOc1ccccc1CNC(=O)CCCN1C(=O)CCn2nc(-c3cccn3C)cc21 the results were 12-LOX inh inconclusive, TDP1 cell noCPT inconclusive and DT40 TDP1 CPT 18µM*.
Screening COc1ccc(N2CCN(C(=O)Cc3ccc(OC)c(OC)c3)CC2)cc1 returned 12-LOX inh -23%, HT1080 IDH1KD tx -16%, TDP1 cell noCPT 16µM*, IL1B secr inh -2, HT1080NT lethal -14% and DT40 TDP1 CPT 8.2µM*.
Screening COc1ccc(Cl)cc1-c1cc(C(=O)NCc2cccc(C(F)(F)F)c2)[nH]n1 returned 12-LOX inh 2%, HT1080 IDH1KD tx inconclusive, TDP1 cell noCPT inconclusive, IL1B secr inh -7, HT1080NT lethal inconclusive and DT40 TDP1 CPT 7.3µM*.
`Cc1ccc(C(=O)Nc2ccc(O)c(-c3nc4ccccc4o3)c2)cc1C` gave 12-LOX inh 3%.
Screening CC1(C)OC(=O)C2(Cc3cc([N+](=O)[O-])ccc3N3CCCCC32)C(=O)O1 (stereo not given) returned TDP1 cell noCPT -2% and DT40 TDP1 CPT inconclusive.
For Cc1cccc(N2CCN(C(=O)Cn3ncc4c([nH]c5ccccc54)c3=O)CC2C)c1 (stereo not given) the results were 12-LOX inh inconclusive, TDP1 cell noCPT 15µM* and DT40 TDP1 CPT inconclusive.
CN(C)C(=O)CN1C(=O)CO[C@H](c2ccc(NC(=O)c3ccccc3)cc2)[C@H]1CO was read as 12-LOX inh 41%[176 µM].
Screening CCN(c1ccccc1)C(CNS(=O)(=O)c1ccccc1)c1ccccc1 (stereo not given) returned 12-LOX inh inconclusive, TDP1 cell noCPT inconclusive and DT40 TDP1 CPT 18µM*.
Screening COc1ccc(/C=N/N(C)C2=NS(=O)(=O)c3ccccc32)cc1 returned 12-LOX inh 0%, HT1080 IDH1KD tx -9%, TDP1 cell noCPT -4%, IL1B secr inh -6, HT1080NT lethal 10% and DT40 TDP1 CPT 9%.
COc1ccc(N2CCN(C(CNC(C)=O)c3ccco3)CC2)cc1 (stereo not given) was read as 12-LOX inh -3%, HT1080 IDH1KD tx 4%, TDP1 cell noCPT 10%, IL1B secr inh 12, HT1080NT lethal 10% and DT40 TDP1 CPT 2%.
`O=C1C(c2ccc(F)cc2)N(Cc2ccc3c(c2)OCO3)C(=O)CN1C1CCCCCC1` (stereo not given) gave 12-LOX inh 1%, HT1080 IDH1KD tx 6%, TDP1 cell noCPT 15µM*, IL1B secr inh -14, HT1080NT lethal 2% and DT40 TDP1 CPT inconclusive.
`COc1ccc(CC2CN(C(=O)c3ccnc(N)c3)CCO2)cc1` (stereo not given) gave 12-LOX inh 17%.
Cc1ccc2[nH]c3ccccc3c(=O)c2c1 was read as 12-LOX inh 62%, HT1080 IDH1KD tx -22%, TDP1 cell noCPT 12µM*, IL1B secr inh -16, HT1080NT lethal -11% and DT40 TDP1 CPT 12µM*.
O=C(N[C@H](Cc1ccccc1)C(=O)NCC1CCCO1)[C@H]1O[C@@H](n2ccc(=O)[nH]c2=O)[C@H](O)[C@@H]1O (stereo not given in full) was read as 12-LOX inh 6%.
For CC(=O)Nc1cc(-c2ccc(N)nc2)cn2c(-c3cccc(C(F)(F)F)c3)cnc12 the results were 12-LOX inh inconclusive, HT1080 IDH1KD tx inconclusive, TDP1 cell noCPT 15µM*, IL1B secr inh 0, HT1080NT lethal inconclusive and DT40 TDP1 CPT inconclusive.
Cc1ccc(-n2ncc(C(=O)NCCN3CCc4ccccc4C3)c2C2CCN(C(=O)OC(C)(C)C)CC2)c(C)c1 was read as 12-LOX inh -23%, TDP1 cell noCPT inconclusive and DT40 TDP1 CPT inconclusive.
For COc1ccc(N2CCN(C(CNC(=O)c3ccc(C)cc3)c3ccc4c(c3)OCO4)CC2)cc1 (stereo not given) the results were 12-LOX inh 4%, TDP1 cell noCPT 5.8µM* and DT40 TDP1 CPT 8.2µM*.
CN(C[C@H](c1ccccc1)N(C[C@H](Cc1ccccc1)N(CCc1ccccc1)N=O)N=O)N=O was read as 12-LOX inh -1%, HT1080 IDH1KD tx 3%, TDP1 cell noCPT inconclusive, IL1B secr inh -3, HT1080NT lethal 2% and DT40 TDP1 CPT 18µM*.
For CCOC(=O)c1cc(CC)sc1NC(=O)c1cc(OC)c(OC)c(OC)c1 the results were 12-LOX inh inconclusive, HT1080 IDH1KD tx 18%, TDP1 cell noCPT 18µM*, IL1B secr inh -16, HT1080NT lethal 17% and DT40 TDP1 CPT inconclusive.
For Nc1nc(SCc2ccccc2[N+](=O)[O-])c2ncn(Cc3ccccc3)c2n1 the results were 12-LOX inh -5%, HT1080 IDH1KD tx inconclusive, TDP1 cell noCPT inconclusive, IL1B secr inh -21, HT1080NT lethal inconclusive and DT40 TDP1 CPT inconclusive.
Screening CCOc1ccc(-c2cc(N3C(=O)Nc4ccccc4N3O)n[nH]2)cc1 returned 12-LOX inh 10%, HT1080 IDH1KD tx 21µM*, TDP1 cell noCPT -13%, IL1B secr inh 0, HT1080NT lethal 16µM* and DT40 TDP1 CPT 12%.
For CC1=C(SCc2ccccc2)C(=O)c2ccccc2C1=O the results were 12-LOX inh 13µM*, HT1080 IDH1KD tx 26µM*, TDP1 cell noCPT 3.3µM*, IL1B secr inh -70*, HT1080NT lethal 9.2µM* and DT40 TDP1 CPT 2.6µM*.
`COc1cccc(CC2(CO)CCN(C(=O)NC3CCCCC3)CC2)c1` gave 12-LOX inh -1%, HT1080 IDH1KD tx 15%, TDP1 cell noCPT -28%, IL1B secr inh 18, HT1080NT lethal 10% and DT40 TDP1 CPT 23µM*.
`Cc1ccc(-c2nc(CSc3nnc(C)n4c3cc3occc34)c(C)o2)cc1` gave 12-LOX inh 4%, TDP1 cell noCPT inconclusive and DT40 TDP1 CPT -7%.
For Cc1ccc(CCNC(=O)c2cc(C)nc3c(C)cc(C)cc23)cc1 the results were 12-LOX inh 17%.
`Cc1cc(C)nc(N2CCC(C(=O)NCc3ccccc3F)CC2)n1` gave 12-LOX inh 6%, HT1080 IDH1KD tx 10%, TDP1 cell noCPT 13%, IL1B secr inh 18, HT1080NT lethal -7% and DT40 TDP1 CPT 2%.
`CCCN(C)C(=O)c1onc(-c2ccc(F)cc2)c1[C@H](C)O` gave 12-LOX inh -46%[176 µM].
COc1ccc(C(CNC(=O)c2cc(S(=O)(=O)N3CCN(c4ccccc4)CC3)ccc2Cl)N(C)C)cc1 (stereo not given) was read as 12-LOX inh -6%, HT1080 IDH1KD tx inconclusive, TDP1 cell noCPT 18µM*, IL1B secr inh inconclusive, HT1080NT lethal inconclusive and DT40 TDP1 CPT 21µM*.
